Common to all, as to design: scale not given: direction of the effect not stated beside the values
Test [1] has as its target Protein translocase subunit SecA (Escherichia coli (strain K12)) (UniProt P10408). Put plainly: Assay to Identify E. coli SecA ATPase Inhibitors. Type of test: functional. To be noted: 30 µM.
For test [2], the target named is T1, Ubiquitin-activating enzyme e1, putative (Leishmania donovani (strain BPK282A1)) (UniProt E9BSI1).
T1 sequence (whole entry): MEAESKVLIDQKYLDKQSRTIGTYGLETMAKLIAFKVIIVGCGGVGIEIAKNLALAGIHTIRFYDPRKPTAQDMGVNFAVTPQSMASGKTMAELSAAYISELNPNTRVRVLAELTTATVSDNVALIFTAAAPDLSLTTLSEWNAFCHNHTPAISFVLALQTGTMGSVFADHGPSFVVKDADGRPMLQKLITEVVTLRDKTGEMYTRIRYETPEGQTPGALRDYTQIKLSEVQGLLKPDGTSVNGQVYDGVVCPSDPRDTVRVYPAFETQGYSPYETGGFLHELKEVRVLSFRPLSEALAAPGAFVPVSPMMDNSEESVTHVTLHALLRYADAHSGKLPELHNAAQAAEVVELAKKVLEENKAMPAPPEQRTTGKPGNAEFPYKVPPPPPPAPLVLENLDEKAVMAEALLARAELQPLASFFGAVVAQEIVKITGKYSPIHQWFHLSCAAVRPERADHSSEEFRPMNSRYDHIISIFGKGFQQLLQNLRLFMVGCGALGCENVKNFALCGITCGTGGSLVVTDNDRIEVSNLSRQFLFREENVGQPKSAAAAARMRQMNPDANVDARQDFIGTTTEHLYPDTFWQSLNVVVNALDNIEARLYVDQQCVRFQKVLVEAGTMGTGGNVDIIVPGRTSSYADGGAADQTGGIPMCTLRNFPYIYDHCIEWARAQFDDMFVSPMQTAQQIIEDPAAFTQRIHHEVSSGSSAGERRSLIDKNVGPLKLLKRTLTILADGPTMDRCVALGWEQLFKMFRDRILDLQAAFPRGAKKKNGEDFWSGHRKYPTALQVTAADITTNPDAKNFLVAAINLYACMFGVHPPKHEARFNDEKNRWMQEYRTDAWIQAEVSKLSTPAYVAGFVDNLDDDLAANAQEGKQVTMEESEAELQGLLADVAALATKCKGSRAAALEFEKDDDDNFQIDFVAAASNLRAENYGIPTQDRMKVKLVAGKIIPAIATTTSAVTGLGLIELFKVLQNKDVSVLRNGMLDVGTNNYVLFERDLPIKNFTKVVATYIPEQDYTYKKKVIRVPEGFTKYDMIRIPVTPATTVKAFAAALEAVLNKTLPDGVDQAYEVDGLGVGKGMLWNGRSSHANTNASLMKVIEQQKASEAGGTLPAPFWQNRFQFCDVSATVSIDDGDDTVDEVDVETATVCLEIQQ
Put plainly: Leishmania donovani Ubiquitin Activating Enzyme (LdE1). The class given is functional. To be noted: 30 µM.

In test [3] the target is AMP-activated protein kinase, AMPK (Homo sapiens) (UniProt P54646+O43741+P54619+Q9UGJ0+Q9Y478+Q13131+Q9UGI9). Description: AMP-dependent Kinase enzyme assay. An in vitro enzyme assay that detects ADP turnover that is directly proportional to AMPK activity. This uses naive AMPK that is activated during the assay with MK-8722. As to conditions: 30 µM. The class given is functional.

For test [4], the target named is Sialic acid-binding Ig-like lectin 9 (Homo sapiens) (UniProt Q9Y336). Description: Hs-Siglec9 ALPHAscreen SOP 20170721. To be noted: 10 µM. On the technique in general: In Alpha technology, singlet oxygen from a donor bead excites a nearby acceptor bead.
Chain of Sialic acid-binding Ig-like lectin 9 (Homo sapiens) (Q9Y336 whole entry): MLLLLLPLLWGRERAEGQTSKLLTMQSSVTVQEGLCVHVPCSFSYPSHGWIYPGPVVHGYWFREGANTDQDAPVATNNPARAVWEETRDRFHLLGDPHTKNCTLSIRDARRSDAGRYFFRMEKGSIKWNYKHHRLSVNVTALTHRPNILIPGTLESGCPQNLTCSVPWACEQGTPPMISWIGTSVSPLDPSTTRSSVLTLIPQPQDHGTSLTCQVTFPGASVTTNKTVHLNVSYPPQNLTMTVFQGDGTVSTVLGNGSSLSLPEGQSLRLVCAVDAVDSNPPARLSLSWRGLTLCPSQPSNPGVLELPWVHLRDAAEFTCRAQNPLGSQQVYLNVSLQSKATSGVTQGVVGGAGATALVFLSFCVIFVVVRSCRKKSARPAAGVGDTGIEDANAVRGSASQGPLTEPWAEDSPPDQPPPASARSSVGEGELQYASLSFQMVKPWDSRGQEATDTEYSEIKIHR
The subject of the next test is Trypanosoma cruzi. Put plainly: Trypanosoma cruzi phosphomannomutase and mannose-1-phosphate guanylyltransferase assay. Type of test: functional. To be noted: 10 µM.
Test [5] deals with T2, Arginase-2, mitochondrial (Homo sapiens) (UniProt P78540).
T2 sequence (whole entry): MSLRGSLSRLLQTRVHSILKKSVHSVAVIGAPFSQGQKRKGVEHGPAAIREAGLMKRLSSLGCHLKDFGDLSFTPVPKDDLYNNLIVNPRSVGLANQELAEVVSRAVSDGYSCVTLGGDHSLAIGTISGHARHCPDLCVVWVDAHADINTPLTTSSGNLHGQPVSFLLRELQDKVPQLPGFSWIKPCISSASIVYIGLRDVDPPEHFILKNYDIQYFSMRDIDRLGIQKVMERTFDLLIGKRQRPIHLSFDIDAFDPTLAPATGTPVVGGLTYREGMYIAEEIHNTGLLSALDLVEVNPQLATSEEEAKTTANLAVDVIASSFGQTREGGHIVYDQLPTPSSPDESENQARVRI
Description: in vitro enzyme assay to detect the production of urea directly proportional to the activity of Arginase II. Also: in the data most compounds retested in dose-response had high values. Type of test: functional. As to conditions: 33.3 µM.

Test [6] concerns the target T3, Proteasome subunit beta (Trypanosoma cruzi) (UniProt O96673).
T3 sequence (whole entry): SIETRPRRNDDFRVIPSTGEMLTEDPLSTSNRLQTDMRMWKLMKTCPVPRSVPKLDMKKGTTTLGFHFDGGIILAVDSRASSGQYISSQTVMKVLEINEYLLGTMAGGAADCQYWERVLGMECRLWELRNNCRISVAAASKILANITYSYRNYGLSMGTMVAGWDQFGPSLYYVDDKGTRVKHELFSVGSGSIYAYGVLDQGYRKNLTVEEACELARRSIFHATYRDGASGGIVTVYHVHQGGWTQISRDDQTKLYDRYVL
Put plainly: Trypanosoma cruzi proteasome chymotrypsin-like activity (TcProtChymo) assay. Also: in the data most compounds retested in dose-response had high values. Type of test: functional. As to conditions: 9.37 µM.

The species entered for another test is Homo sapiens. Put plainly: To identify inhibition of the IFN signalling (Jak-Stat) pathway via expression of an eGFP reporter gene under the control of an IFN-stimulated response element (ISRE) containing MxA promoter. Type of test: functional. To be noted: 30 µM.
In test [7] the target is T4, Tyrosyl-tRNA synthetase, putative (Trypanosoma cruzi (strain CL Brener)) (UniProt Q4DSP6).
T4 sequence (whole entry): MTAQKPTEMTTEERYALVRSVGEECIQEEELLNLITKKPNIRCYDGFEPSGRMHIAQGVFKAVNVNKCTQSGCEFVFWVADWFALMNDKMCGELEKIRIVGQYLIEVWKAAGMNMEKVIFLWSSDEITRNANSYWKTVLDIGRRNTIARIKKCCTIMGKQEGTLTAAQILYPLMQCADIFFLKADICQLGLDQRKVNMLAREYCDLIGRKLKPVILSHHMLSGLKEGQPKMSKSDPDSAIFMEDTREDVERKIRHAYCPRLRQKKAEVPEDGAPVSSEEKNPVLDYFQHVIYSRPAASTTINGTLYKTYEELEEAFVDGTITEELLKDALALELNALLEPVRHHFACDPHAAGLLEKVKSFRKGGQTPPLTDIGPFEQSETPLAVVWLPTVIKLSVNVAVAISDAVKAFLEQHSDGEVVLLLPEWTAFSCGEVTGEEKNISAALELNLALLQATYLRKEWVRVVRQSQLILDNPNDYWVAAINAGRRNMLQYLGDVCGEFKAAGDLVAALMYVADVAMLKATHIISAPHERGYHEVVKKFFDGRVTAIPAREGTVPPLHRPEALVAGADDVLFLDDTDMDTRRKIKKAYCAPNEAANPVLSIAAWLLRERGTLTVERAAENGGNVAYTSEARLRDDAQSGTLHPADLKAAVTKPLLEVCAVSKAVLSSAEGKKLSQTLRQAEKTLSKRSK
Description: Trypanosoma cruzi tyrosyl tRNA synthetase (TcYRS) _High Tyrosine SOP. Also: in the data most compounds retested in dose-response had high values. The class given is functional. As to conditions: 30 µM.

Test [8] concerns the target T4, Tyrosyl-tRNA synthetase, putative (Trypanosoma cruzi (strain CL Brener)). Put plainly: Trypanosoma cruzi tyrosyl tRNA synthetase (TcYRS) SOP. To be noted: 30 µM. The class given is functional.
The target of test [9] is Chromo domain-containing protein 1 (Saccharomyces cerevisiae (strain ATCC 204508 / S288c) (Baker's yeast)) (UniProt P32657). Description: ScCHD-1 Enzyme Inhibition Assay. Also: in the data most compounds retested in dose-response had high values. Type of test: functional. As to conditions: 30 µM.
Chain of Chromo domain-containing protein 1 (Saccharomyces cerevisiae (strain ATCC 204508 / S288c) (Baker's yeast)) (P32657 whole entry, the tested form may be a part): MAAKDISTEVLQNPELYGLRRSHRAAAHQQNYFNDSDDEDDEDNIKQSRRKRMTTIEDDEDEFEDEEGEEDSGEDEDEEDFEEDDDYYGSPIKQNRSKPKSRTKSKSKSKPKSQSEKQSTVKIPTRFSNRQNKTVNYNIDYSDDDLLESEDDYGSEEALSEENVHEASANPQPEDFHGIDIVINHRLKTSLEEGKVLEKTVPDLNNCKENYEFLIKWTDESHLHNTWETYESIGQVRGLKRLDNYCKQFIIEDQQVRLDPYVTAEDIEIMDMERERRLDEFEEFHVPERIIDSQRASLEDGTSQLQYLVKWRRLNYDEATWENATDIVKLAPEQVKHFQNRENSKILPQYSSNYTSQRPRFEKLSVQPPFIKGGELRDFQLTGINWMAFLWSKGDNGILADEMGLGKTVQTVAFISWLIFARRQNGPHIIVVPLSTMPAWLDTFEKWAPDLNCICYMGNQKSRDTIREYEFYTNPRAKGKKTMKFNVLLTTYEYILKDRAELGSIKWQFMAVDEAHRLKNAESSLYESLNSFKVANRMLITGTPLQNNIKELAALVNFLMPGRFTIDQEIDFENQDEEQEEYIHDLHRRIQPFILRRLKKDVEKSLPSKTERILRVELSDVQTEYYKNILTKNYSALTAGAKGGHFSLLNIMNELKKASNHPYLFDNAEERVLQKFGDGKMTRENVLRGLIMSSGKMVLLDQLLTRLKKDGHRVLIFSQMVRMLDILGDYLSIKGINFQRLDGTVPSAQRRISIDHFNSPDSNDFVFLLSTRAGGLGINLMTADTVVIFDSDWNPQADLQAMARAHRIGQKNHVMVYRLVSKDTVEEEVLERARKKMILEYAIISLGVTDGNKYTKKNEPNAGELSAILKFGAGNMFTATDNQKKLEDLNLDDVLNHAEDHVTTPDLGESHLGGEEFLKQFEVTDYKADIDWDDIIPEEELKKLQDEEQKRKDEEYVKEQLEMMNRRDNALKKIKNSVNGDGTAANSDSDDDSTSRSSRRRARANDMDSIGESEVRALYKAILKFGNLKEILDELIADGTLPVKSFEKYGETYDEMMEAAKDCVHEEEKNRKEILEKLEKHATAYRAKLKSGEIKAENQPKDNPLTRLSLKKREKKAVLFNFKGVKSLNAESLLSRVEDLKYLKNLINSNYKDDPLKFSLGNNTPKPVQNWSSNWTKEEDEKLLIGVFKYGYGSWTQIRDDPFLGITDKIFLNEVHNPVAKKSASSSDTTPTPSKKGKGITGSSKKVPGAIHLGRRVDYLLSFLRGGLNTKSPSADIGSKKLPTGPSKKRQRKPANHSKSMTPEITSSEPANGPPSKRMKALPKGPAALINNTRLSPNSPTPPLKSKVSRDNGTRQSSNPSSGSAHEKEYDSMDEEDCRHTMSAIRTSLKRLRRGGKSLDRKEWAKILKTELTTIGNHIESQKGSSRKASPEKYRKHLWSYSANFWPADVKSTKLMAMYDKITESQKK

For some of these results: Measured potencies and affinities stand elsewhere.

Chain of Protein translocase subunit SecA (Escherichia coli (strain K12)) (P10408 whole entry): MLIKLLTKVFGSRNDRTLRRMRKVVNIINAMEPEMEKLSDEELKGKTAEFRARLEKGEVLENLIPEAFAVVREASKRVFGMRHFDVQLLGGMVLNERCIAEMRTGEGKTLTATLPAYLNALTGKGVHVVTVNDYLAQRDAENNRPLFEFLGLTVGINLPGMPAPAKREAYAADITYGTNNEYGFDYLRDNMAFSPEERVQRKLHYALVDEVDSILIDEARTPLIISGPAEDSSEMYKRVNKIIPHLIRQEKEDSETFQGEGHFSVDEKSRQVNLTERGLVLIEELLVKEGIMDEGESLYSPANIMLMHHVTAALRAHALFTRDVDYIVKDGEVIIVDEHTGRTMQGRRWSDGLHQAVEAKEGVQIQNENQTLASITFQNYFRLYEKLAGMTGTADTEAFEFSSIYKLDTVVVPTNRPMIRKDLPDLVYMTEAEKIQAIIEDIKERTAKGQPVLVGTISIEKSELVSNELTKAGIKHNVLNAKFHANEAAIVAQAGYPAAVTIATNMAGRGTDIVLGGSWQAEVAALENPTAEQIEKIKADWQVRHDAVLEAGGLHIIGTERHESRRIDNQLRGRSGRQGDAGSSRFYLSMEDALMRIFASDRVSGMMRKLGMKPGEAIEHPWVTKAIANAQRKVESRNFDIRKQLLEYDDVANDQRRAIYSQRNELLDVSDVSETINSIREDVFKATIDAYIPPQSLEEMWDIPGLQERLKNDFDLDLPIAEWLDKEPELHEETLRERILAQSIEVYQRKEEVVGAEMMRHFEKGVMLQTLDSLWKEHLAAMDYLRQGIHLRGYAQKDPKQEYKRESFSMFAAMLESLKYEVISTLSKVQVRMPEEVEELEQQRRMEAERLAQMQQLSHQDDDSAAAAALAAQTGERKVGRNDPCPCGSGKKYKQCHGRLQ

With `CNc1cncc(C2CCCN2C(=O)c2ccc3oc(=O)n(C)c3c2)n1` (stereo unspecified), the Percent Effect was -2.39% in test [1]; 14.9% in [2]; 8.4% in test [3]; -7.77% in test [4]; 3.36% in the test with Trypanosoma cruzi; 0.696% in test [5]. In addition, the Percent Effect is 9.36% in [6]; -8.91% in the test filed under Homo sapiens; 5.38% in test [7]; 3.9% in test [8]; -16.2% in [9].
Regarding `COc1cccc(C2CCCN2Cc2nc3c(cnn3C)c(=O)[nH]2)c1` (stereo unspecified), the Percent Effect in test [1] was -0.893%; in [2] it was 22.8%; in test [3], 2.53%; in [4], -5.13%; with Trypanosoma cruzi it was 0.661%; in [5] it was 3.8%. The Percent Effect was 14.2% in [6]; 17.2% in the test listed under Homo sapiens; 6.4% in [7]; 24.1% in test [8]; -5.39% in test [9].
Regarding `Cc1oc(-c2nc(C#N)c(N(C)C)o2)cc1S(=O)(=O)N1CCCC1`, the Percent Effect in test [1] is -3.98%; in test [2], 4%; in [3] it was -2.67%; in [4] it was 8.99%; in the test on Trypanosoma cruzi, 2.75%; in [5], -7.92%. In addition, the Percent Effect was 17.2% in [6]; -8.23% in the test listed under Homo sapiens; 1.06% in test [7]; 10.3% in [8]; -0.712% in [9].
With `Cc1cccc(-c2ccc(C(=O)NCC(C)(C)C(N)=O)c(=O)[nH]2)c1`, the Percent Effect in test [1] is -5.4%; in test [2] it was 2.7%; in test [3], -7.65%; in [4] it was 17.1%; in the test with Trypanosoma cruzi, 2.92%; in test [5], -2.81%. Also, the Percent Effect is 5.41% in test [6]; 0.882% in the test listed under Homo sapiens; -0.493% in [7]; 11.1% in test [8]; -14.8% in test [9].
For the molecule `COCCc1noc(CNC2CCCN(c3cccnn3)C2)n1` (stereo unspecified), the Percent Effect in test [1] is -5.96%; in [2] it was -5.2%; in test [3], -0.848%; in [4], -4.06%; in the test on Trypanosoma cruzi it was -3.25%; in test [5], 11%. In addition, the Percent Effect is 19.3% in test [6]; 3.62% in the test listed under Homo sapiens; 0% in test [7]; -3.7% in [8]; 0.853% in test [9].
For `COC(C(=O)N1CCN(c2cccc(Cl)c2)C(=O)C1)c1ccccc1` (stereo unspecified), the Percent Effect in test [1] was -1.02%; in [2], 0%; in test [3], 0.72%; in [4] it was 1%; with Trypanosoma cruzi it was -2.7%; in test [5] it was 3.33%. The Percent Effect in test [6] is 14.7%; in the test listed under Homo sapiens it was 0.627%; in [7] it was 3.7%; in test [8] it was 9.76%; in test [9], -4.32%.
For the molecule `CS(=O)(=O)NC[C@]12COC[C@H]1CN(C(=O)Cc1ccccc1F)C2`, the Percent Effect in test [1] is 0.295%; in test [2], -101%; in [3] it was 5.66%; in test [4], -7.42%; with Trypanosoma cruzi it was -7.2%; in test [5], -4.52%. The Percent Effect in test [6] was 6.44%; in the test filed under Homo sapiens, -5.85%; in test [7], -125%; in [8], -232%; in [9] it was -6.07%.
For the molecule `CC(C)c1nccn1CCCNC(=O)c1ccc(-c2cncnc2)nc1`, the Percent Effect is -0.347% in test [1]; 8% in test [2]; -10.9% in test [3]; 8.21% in test [4]; 3.21% with Trypanosoma cruzi; 7.29% in test [5]. Further, the Percent Effect in test [6] was 16.2%; in the test filed under Homo sapiens, 17.9%; in [7], 4.92%; in test [8], 13.6%; in test [9], -5.5%.
Regarding `COCCOCC(=O)Nc1ccc(C)cc1F`, the Percent Effect was -1.36% in test [1]; 2.63% in test [2]; 5.59% in test [3]; -0.498% in test [4]; 3.21% with Trypanosoma cruzi; 0% in [5]. Moreover, the Percent Effect in test [6] is 9.11%; in the test filed under Homo sapiens it was -16.7%; in test [7], 2.13%; in test [8] it was 2.6%; in test [9], 2.83%.
Consider `COc1ccc(C(O)CNC(=O)Nc2cc(C)nn2C)cc1` (stereo unspecified), for which the Percent Effect is -8.64% in test [1]; 5.26% in [2]; 3.77% in test [3]; -0.779% in test [4]; -9.59% in the test with Trypanosoma cruzi; -1.53% in test [5]. Besides, the Percent Effect in test [6] is 15.4%; in the test filed under Homo sapiens, 20.4%; in test [7] it was -3.43%; in test [8] it was -2.44%; in test [9], -6.99%.
Consider `CNC(=O)[C@@]12CCO[C@@H]1CCN(S(=O)(=O)c1cccnc1)C2`, for which the Percent Effect was -5.53% in [1]; 10.8% in [2]; 0.489% in [3]; -1.11% in test [4]; 4.99% with Trypanosoma cruzi; -3.5% in [5]. Moreover, the Percent Effect in test [6] turned out to be 9.96%; in the test listed under Homo sapiens, 4.96%; in test [7], 5.41%; in [8] it was 12.8%; in test [9] it was 0.201%.
